Rows were chosen to be rich in hits. Some 1.3% of all compounds tested hit in one or more screens of this group.
S1P2 antag: antagonists of human S1P2 receptor; O95136; cell-based S1P2 antagonist assay, inhibition at 5 uM; inhibition, % at 5 µM; actives 0.21% (n = 97,000); AID 736; in the data active = inhibition above about 45%;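 note: CRE beta-lactamase reporter cells expressing human S1P2 stimulated with S1P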
F-actin modifier: alters cytoskeleton assembly in HUVEC cells; HUVEC TNFa F-actin phalloidin imaging, high content; inhibition, % at 2 µM; actives 0.18% (n = 91,000); AID 836;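 active = inhibition above the batch mean plus 3 SD and confirmed as a hit by visual image inspection, cut at about 30% in these data, passing the limit was not always enough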
GALR2 ag: activates the human galanin receptor 2 | actives 0.48% (n = 140,000) | AID 803 | GALR2-expressing cells, agonist activation read-out | O43603 | activation, % (no concentration beside the values); in the data active = activation above about 5%, passing the limit was not always enough
Target sequence (O43603 whole entry, looked up): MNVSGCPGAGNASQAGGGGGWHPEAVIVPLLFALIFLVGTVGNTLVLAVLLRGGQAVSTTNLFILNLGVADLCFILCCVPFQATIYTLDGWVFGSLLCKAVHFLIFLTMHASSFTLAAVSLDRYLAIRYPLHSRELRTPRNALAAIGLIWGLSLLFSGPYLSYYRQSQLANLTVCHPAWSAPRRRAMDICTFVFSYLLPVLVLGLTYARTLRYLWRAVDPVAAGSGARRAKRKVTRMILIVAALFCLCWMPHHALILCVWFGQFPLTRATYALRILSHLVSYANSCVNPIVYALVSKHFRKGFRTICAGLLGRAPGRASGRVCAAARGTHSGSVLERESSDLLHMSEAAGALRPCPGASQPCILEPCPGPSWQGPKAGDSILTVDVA
S1P2 agonist: activates the human S1P2 receptor; activation, % at 4.5 µM; AID 729; S1P2-expressing cell line, agonist reporter read-out; actives 0.46% (n = 97,000); in the data active = activation above about 16%
GALR2 blocker: antagonists of human galanin receptor 2 (GALR2). O43603. GALR2-expressing cells, antagonist mode. inhibition, % at 4 µM. actives 0.39% (n = 140,000); in the data active = inhibition above about 27%;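 note: cells stimulated with galanin 1-16 at roughly its EC80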
GALR2 ag confirm: GALR2 (human) agonism confirmed; shares compounds with GALR2 ag; GALR2-expressing cells, agonist activation; activation, % at 5.6 µM; actives 10% (n = 460); AID 864; in the data active = activation above about 8.4%
BLA act counter: beta-lactamase activation, GALR2 counterscreen; actives 10% (n = 460); shares compounds with GALR2 ag; AID 865; activation, % at 5.6 µM; CHO NFAT-bla reporter, beta-lactamase FRET activation;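 active = activation above the screen-wide mean activation plus 3 SD, cut at about 8% in these data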
Hits are given with their value; - = inactive; . = not tested or not shown.

SMILES | S1P2 antag | F-actin modifier | GALR2 ag | S1P2 agonist | GALR2 blocker | GALR2 ag confirm | BLA act counter
COc1ccc(NS(=O)(=O)Cc2ccccc2Cl)cn1 | - | - | - | - | - | . | .
CCc1cc2c3c(c1)C1(C(=O)N3C(C)(C)CC2C)C(C#N)=C(N)N2C(=C1C#N)Nc1ccccc12 (stereo unspecified) | . | . | - | . | - | . | .
Nc1c(C(=O)NCC2CCCO2)sc(=S)n1-c1ccccc1 (stereo unspecified) | - | - | - | - | - | - | -
CC(=O)c1nn(-c2ccc(Br)cc2)cc1C(=O)c1ccco1 | - | - | - | - | - | . | .
Cc1cccc(N2CCN(C(=O)c3cc(C)oc3C)CC2C)c1 (stereo unspecified) | . | . | - | . | - | . | .
O=C(N/N=C/c1ccco1)c1ccccc1OCc1ccc(Br)cc1 | . | . | - | . | - | . | .
CCOC(=O)c1cc2ccc(OC)c(OC)c2c(=O)s1 | - | - | - | 109.2 | - | . | .
Cc1cccc2c1-c1sc(C(=O)Nc3nccs3)cc1CO2 | - | - | 89.1 | 23.6 | - | 11.1 | 24.4
Cc1cccc(NC(=O)/C(C#N)=C/c2cn(CC(=O)NCc3ccco3)c3ccccc23)c1C | . | . | 28.8 | . | - | 11.4 | 8.2
O=C(Nc1c(Cl)ccc2nsnc12)c1cccnc1 | . | . | - | . | - | . | .
C/C(=N/NC(=O)CNC(=O)COc1ccccc1)c1ccco1 | . | . | - | . | - | . | .
CCOc1ccc(Nc2nc(Cc3nnc(SCC(=O)c4ccc(C)c(C)c4)o3)cs2)cc1 | - | - | 19 | - | - | - | -
Nc1nc2c3ccccc3nc(C3CC3)n2n1 | - | - | - | 24 | - | . | .
CN(C)c1ccc(/C=C2/SC(=O)N(CCN=C3NS(=O)(=O)c4ccccc43)C2=O)cc1 | . | . | 12.7 | . | - | - | -
N#CCCS(=O)(=O)c1nnnn1-c1ccccc1 | 64 | - | - | - | 59 | . | .
COc1cc2c(cc1OC)-c1cc(N3CCCc4ccccc43)nc(=O)n1CC2 | - | - | - | 41 | - | . | .
COc1cc(SC#N)ccc1N=Cc1c(C)[nH]n(-c2ccc(C)c(C)c2)c1=O | . | . | 12 | . | - | - | -
COc1cccc(Oc2nnnn2-c2ccccc2)c1 | - | - | - | - | - | . | .
Cc1ccc(Nc2cnn(C34CC5CC(CC(CC(=O)O)(C5)C3)C4)c(=O)c2Cl)cc1 | - | . | - | - | - | - | -
CN(C)c1ccc(N=Nc2ccccc2C(=O)OCC(=O)N(C)c2ccccc2)cc1 | . | . | - | . | - | . | .
CCCCCCc1cc2cc(S(=O)(=O)c3ccc(F)cc3)c(=O)oc2cc1O | . | . | 14 | . | - | 16 | 41
c1ccc2c(c1)[nH]c1c(N3CCCC3)ncnc12 | - | - | - | - | - | . | .
COc1ccc(-c2cc(-c3ccccc3)c(C#N)c(S(C)=O)n2)cc1 (stereo unspecified) | - | - | 26.9 | - | - | - | 16.6
Cc1ccccc1NC(=O)c1cc(C(=O)c2cc(Cl)ccc2O)cn(-c2ccccc2C)c1=O | . | . | - | . | - | . | .
CCOC(=O)Cc1csc(NC(=O)CSc2ncnc3c2cnn3-c2ccc(OC)cc2)n1 | - | - | 11.8 | - | - | - | -
SMILES | S1P2 antag | F-actin modifier | GALR2 ag | S1P2 agonist | GALR2 blocker | GALR2 ag confirm | BLA act counter
CCOC(=O)N1CCN(C(=O)c2ccccc2NC(=O)c2ccc(F)cc2)CC1 | . | . | - | . | - | . | .
COc1ccc2c(C)cc(Sc3nnnn3-c3ccccc3)nc2c1 | . | . | - | . | - | . | .
CC1CCCN(S(=O)(=O)c2ccc(S(=O)(=O)NC(C)c3cccs3)cc2)C1 (stereo unspecified) | - | - | - | - | - | . | .
O=C(NC(=S)Nn1cnc2c(cnn2-c2ccccc2)c1=O)c1ccccc1 | . | . | - | . | - | . | .
Cc1ccc(S(=O)(=O)N(CC(=O)NCc2ccco2)Cc2ccc(F)cc2)cc1 | - | 100.0 | - | - | - | . | .
COC(=O)c1cn(NC(=O)c2cccc(N(C)C)c2)c(=O)c2ccccc12 | - | - | - | - | - | . | .
CCCN(CCC)c1nc(N)c(C#N)c(CC#N)c1C#N | - | - | - | 16.4 | - | . | .
CCN(CC(=O)NC1CCS(=O)(=O)C1)S(=O)(=O)c1ccc(C)c(C)c1 (stereo unspecified) | . | . | - | . | - | . | .
Cc1ccc(OCc2nnc(SCC(=O)Nc3nccs3)n2-c2ccccc2)cc1C | - | - | - | - | - | . | .
CCn1c(C)cc(/C=C2\NC(=O)N(CC(=O)Nc3cccc(C)c3)C2=O)c1C | - | - | - | - | - | . | .
Cn1c(C(=O)N2CCCC2)cc2c(=O)n(C)c3ccccc3c21 | - | - | - | 21 | - | . | .
O=C(/C(=N\Nc1ccccc1)Sc1nnnn1-c1ccccc1)c1ccccc1 | . | . | - | . | - | . | .
COc1cc2c(cc1OC)-c1cc(OCc3cccnc3)nc(=O)n1CC2 | - | - | - | 23 | - | . | .
CCOc1ncccc1C(=O)OCC(=O)Nc1ccc(-c2nc3ccc(C)cc3s2)cc1 | . | . | 10.9 | . | - | - | -
O=C(NC(=S)Nc1ccc(NC(=O)c2cccs2)cc1)c1cc2ccccc2o1 | . | . | 11 | . | - | - | -
Cc1cc(C)n2nc3ccccc3c2n1 | - | - | - | - | - | . | .
COc1ccccc1NC(=O)COc1ccccc1 | - | - | - | - | - | . | .
CC(=O)CCn1c(=O)n(CCC(C)=O)c(=O)n(CCC(C)=O)c1=O | - | - | 36.4 | - | - | - | -
CCN(CC)CCCNc1cc2n(c(=O)n1)CCc1cc(OC)c(OC)cc1-2 | - | - | - | - | - | . | .
Cc1ccc2nc3c(cc(C(=O)NCC4CCCO4)n3C)c(=O)n2c1 (stereo unspecified) | - | - | - | - | - | . | .
O=C(Nc1ccc2c(c1)OCO2)OCc1ccccc1 | - | - | 12 | - | - | - | -
CC(=O)c1cccc(NC(=O)c2ccc(Br)o2)c1 | . | . | - | . | - | . | .
Cn1nccc1C(=O)Nn1cnnc1 | - | - | 20.2 | - | - | - | -
CCCCn1c(SCC(=O)N2CCC(C)CC2)nc2cc(S(N)(=O)=O)ccc21 | - | - | - | - | - | . | .
Cc1c(C(=O)C(=O)N2CCCc3ccccc32)c2ccccc2n1C | . | . | - | . | - | . | .
CC1(C)Cc2c(C#N)c(N3CCCC3)nc(-c3ccco3)c2CO1 | - | . | - | - | - | - | -
CC(C)N1C(=O)S/C(=C/c2ccc3c(c2)n(C)c(=O)n3C)C1=O | - | - | 97 | - | - | - | -
CCN(CC)S(=O)(=O)c1ccc(C)c(NC(=S)NNC(=O)C2CC2)c1 | . | . | - | . | - | . | .
CCCNC(=O)CN(c1cccc(F)c1)S(C)(=O)=O | . | . | - | . | - | . | .
